Results on 21 molecules are retold here after PubChem BioAssay (NCATS).

Results filed as inconclusive are left out. Values without a mark were called inactive. Activity calls are given as the source filed them. Calls follow the shape of the dose curve; as a rule, active = well fitted curve in the direction sought with a large enough effect; inconclusive = small, poorly fitted or top-dose-only effect, or another doubt; inactive = no such curve, though single readings can be large; an effect the other way counts as inactive or inconclusive.

The target of assay [1] is Rap guanine nucleotide exchange factor 3 (Homo sapiens) (UniProt O95398). Briefly: Confirmatory qHTS for antagonist of cAMP-regulated guanine nucleotide exchange factor 3 (EPAC1) (AID 1645880). Also: nearly all actives have a fitted effect of over 55% in size. Also: potency is read from the fitted curve at half-maximal effect. In a few lines: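 Released BODIPY-GDP fluoresces less than Rap1-bound BODIPY-GDP; the signal is followed at 480/540 nm at 5-min intervals over 30 min, after 5 min at room temperature. Reactions contain 100 nM EPAC1, 250 nM RAP1B-BODIPY-GDP and 50 uM GDP; results are normalized to ATA and DMSO.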

The target is the same in assay [2]. Briefly: Confirmatory qHTS for agonist of cAMP-regulated guanine nucleotide exchange factor 3 (EPAC1) (AID 1645881).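 Also: EPAC1 catalysed release of BODIPY-GDP from Rap1B seen as fluorescence loss; 100% = effect of cAMP agonist control; nearly all actives have a fitted effect of over 75% in size.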
For assay [3], the target named is Rap guanine nucleotide exchange factor 4 (Homo sapiens) (UniProt Q8WZA2). Briefly: Confirmatory qHTS for agonist of cAMP-regulated guanine nucleotide exchange factor 4 (EPAC2) (AID 1645884;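 also: nucleotide exchange releases bodipy-GDP from Rap1 and this lowers its fluorescence; % is scaled to controls: 0 for no effect and ±100 for the full control effect; nearly all actives have a fitted effect of over 65% in size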). (In general: qHTS replaces the single test concentration by a dilution series.)
Assay [4] has the same target. Briefly: Confirmatory qHTS for antagonist of cAMP-regulated guanine nucleotide exchange factor 4 (EPAC2) (AID 1645885). Also: nearly all actives have a fitted effect of over 25% in size. Also: potency is read from the fitted curve at half-maximal effect. As to activity change, negative = inhibition: % is scaled to controls: 0 for no effect and ±100 for the full control effect.
The target of assay [5] is Rap guanine nucleotide exchange factor 3 (Homo sapiens) (UniProt O95398). Nature of the assay: Counterscreen qHTS for antagonist of cAMP-regulated guanine nucleotide exchange factor 3 (EPAC1) (AID 1645888). Also: % of control where 0% means no effect. The procedure, abridged: (§1)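 Rap1B-BODIPY-GDP 250 nM + GDP 50 uM; cpds 7-pt, final 9.74 nM–152 uM (activator mode) or from 7.32 nM upwards (inhibitor mode); RT; FI 480/540 nm at 5 and 30 min, then ± cAMP, reread.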

Assay [6] has the same target. Briefly: Counterscreen qHTS for agonist of cAMP-regulated guanine nucleotide exchange factor 3 (EPAC1) (AID 1645889). Also: nearly all actives have a fitted effect of over 40% in size. Also: potency is read from the fitted curve at half-maximal effect. As to activation: % of control where 0% means no effect. In a few lines: as §1
(The purpose of a counterscreen is to sort out artefacts and off-target activity.)

Rap guanine nucleotide exchange factor 3 (Homo sapiens), sequence (O95398 whole entry, looked up): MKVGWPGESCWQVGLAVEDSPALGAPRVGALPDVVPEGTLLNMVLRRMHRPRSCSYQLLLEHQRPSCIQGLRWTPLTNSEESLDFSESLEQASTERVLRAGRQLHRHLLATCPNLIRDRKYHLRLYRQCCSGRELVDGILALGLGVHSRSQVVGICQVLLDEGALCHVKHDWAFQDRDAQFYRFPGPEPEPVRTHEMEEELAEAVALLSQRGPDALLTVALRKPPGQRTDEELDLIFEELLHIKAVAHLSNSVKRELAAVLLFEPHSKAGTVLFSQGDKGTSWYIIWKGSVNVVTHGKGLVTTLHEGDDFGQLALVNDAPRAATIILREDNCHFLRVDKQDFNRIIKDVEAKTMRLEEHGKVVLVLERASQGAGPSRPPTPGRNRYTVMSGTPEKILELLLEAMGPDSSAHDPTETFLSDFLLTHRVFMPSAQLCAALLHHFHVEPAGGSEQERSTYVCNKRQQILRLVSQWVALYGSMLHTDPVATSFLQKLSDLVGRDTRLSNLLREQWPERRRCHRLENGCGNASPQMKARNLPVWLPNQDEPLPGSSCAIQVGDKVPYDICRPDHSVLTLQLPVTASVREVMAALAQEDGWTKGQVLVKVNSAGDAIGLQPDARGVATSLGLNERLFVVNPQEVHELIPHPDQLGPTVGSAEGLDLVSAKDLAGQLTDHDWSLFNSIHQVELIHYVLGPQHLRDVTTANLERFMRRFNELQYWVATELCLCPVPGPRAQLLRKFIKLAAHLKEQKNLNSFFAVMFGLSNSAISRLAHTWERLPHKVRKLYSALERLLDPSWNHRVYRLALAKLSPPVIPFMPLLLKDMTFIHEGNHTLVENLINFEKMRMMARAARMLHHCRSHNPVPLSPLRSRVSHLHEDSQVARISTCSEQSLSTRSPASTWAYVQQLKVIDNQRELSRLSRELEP
Rap guanine nucleotide exchange factor 4 (Homo sapiens), sequence (Q8WZA2 whole entry, looked up): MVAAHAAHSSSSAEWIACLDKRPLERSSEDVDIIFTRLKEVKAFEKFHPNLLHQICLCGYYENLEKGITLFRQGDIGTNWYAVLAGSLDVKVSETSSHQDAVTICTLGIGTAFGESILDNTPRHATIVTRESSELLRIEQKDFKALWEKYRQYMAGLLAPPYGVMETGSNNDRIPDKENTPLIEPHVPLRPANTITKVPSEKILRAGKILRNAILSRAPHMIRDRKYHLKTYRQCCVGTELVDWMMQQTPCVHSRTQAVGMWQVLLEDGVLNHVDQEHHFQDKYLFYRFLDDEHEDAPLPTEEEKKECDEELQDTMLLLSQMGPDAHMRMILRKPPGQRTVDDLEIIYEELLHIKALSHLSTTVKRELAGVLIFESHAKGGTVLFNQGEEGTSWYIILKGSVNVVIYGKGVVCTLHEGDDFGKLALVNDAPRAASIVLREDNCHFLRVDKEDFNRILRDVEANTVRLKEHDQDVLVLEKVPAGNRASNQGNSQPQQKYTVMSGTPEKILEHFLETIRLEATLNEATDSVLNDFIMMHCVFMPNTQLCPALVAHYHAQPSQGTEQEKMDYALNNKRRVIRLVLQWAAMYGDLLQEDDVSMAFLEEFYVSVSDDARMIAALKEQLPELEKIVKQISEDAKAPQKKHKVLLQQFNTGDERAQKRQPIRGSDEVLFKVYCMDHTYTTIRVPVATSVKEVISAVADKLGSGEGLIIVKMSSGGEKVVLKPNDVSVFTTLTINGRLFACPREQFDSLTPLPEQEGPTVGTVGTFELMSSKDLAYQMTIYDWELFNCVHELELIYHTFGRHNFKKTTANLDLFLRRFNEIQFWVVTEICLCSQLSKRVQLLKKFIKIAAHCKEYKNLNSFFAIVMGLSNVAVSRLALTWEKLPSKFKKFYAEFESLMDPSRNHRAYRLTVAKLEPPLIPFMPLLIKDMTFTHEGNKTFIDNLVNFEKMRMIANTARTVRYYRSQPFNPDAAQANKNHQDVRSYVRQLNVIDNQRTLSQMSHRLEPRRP

Consider `COc1ccc(N(C)C(=O)c2oc(=O)c3ccccc3c2-c2ccc(C)cc2)c(OC)c1`, for which the Potency entry in assay [1], in assay [2], in assay [3], in assay [4], in assay [5] and in assay [6] was “inactive” throughout.

For the molecule `CC(C)(C)[C@H](N)C(=O)N[C@H]1CCC2C3CC=C4C[C@@H](O)CC[C@]4(C)C3CC[C@@]21C` (stereo partly specified), the Potency result in assay [1], in assay [2] and in assay [4] was “inactive” throughout. In addition, the activation was 3.5% [at 17.1 µM, percent relative to cAMP agonist control] in assay [3] and 31.4% [at 30.8 µM] in assay [6]. For the same molecule, the activity change, negative = inhibition in assay [5] was -9.07% [at 30.8 µM].

For the molecule `Cc1ccc(C(CCN(Cc2ccccc2)C(=O)c2ccco2)c2ccco2)cc1` (stereo unspecified), the Potency is 37.9 µM (active) in assay [1] and 53.6 µM (active) in assay [4]. Also, the Potency entry in assay [2], in assay [3], in assay [5] and in assay [6] was “inactive” in each case.

For the molecule `CC1=C(C(=O)NC2CCC(C)CC2)C2(CCC(C)CC2)OC1=O` (stereo unspecified), the Potency entry in assay [1], in assay [2] and in assay [4] was “inactive” each time. The activation in assay [3] was 1.07% [at 17.1 µM, percent relative to cAMP agonist control]; in assay [6], -0.546% [at 30.8 µM]. For the same molecule, the activity change, negative = inhibition in assay [5] is -11.5% [at 30.8 µM].

Take `CC1CC(C)CN(C(=O)c2cccc(S(=O)(=O)Nc3cc(C(F)(F)F)ccc3Cl)c2)C1` (stereo unspecified): the Potency in assay [1] is 13.5 µM (active). Besides, the Potency result in assay [2], in assay [3], in assay [4], in assay [5] and in assay [6] was “inactive” in each case.

For `Cc1ccc2nc(NC(=O)CSc3ncnc4c3oc3ccccc34)sc2c1`, the Potency entry in assay [1], in assay [2], in assay [3], in assay [4], in assay [5] and in assay [6] was “inactive” each time.

In the case of `CC1CCC2=NN(C(=O)c3ccco3)C(O)(C(F)(F)F)C2C1` (stereo unspecified), the Potency entry in assay [1], in assay [2] and in assay [4] was “inactive” throughout. Further, the activation was 4.2% [at 17.1 µM, percent relative to cAMP agonist control] in assay [3] and -2.19% [at 30.8 µM] in assay [6]. Further, in assay [5], the activity change, negative = inhibition is -9.1% [at 30.8 µM].

For `c1ccc(-c2nc(C3CCCCC3)c3ccccc3n2)cc1`, the Potency result in assay [1], in assay [2] and in assay [4] was “inactive” throughout. The activation in assay [3] is 3.01% [at 17.1 µM, percent relative to cAMP agonist control]; in assay [6] it was 34% [at 30.8 µM]. For the same molecule, the activity change, negative = inhibition in assay [5] was -1.41% [at 30.8 µM].

Regarding `COc1ccc(C2c3c(ncn(CCCO)c3=N)Oc3ccc4ccccc4c32)cc1` (stereo unspecified), the Potency entry in assay [1], in assay [2] and in assay [4] was “inactive” in each case. For the same molecule, the activation was 3.99% [at 17.1 µM, percent relative to cAMP agonist control] in assay [3] and 22.2% [at 30.8 µM] in assay [6]. For the same molecule, the activity change, negative = inhibition in assay [5] was 0.394% [at 30.8 µM].

On to `CCCC1CC(c2csc(N)n2)CCO1` (stereo unspecified), for which the Potency entry in assay [1], in assay [2], in assay [3], in assay [4], in assay [5] and in assay [6] was “inactive” throughout.

For the molecule `C=CCN(CC=C)Cc1cc(=O)oc2cc(OC)ccc12`, the Potency result in assay [1], in assay [2] and in assay [4] was “inactive” each time. In addition, the activation in assay [3] is 5.94% [at 17.1 µM, percent relative to cAMP agonist control]; in assay [6], -2.24% [at 30.8 µM]. Besides, the activity change, negative = inhibition in assay [5] was -16% [at 30.8 µM].

Consider `Cc1ccc(CNC(=O)C(=O)NCCC2CCCCN2S(=O)(=O)c2cccs2)cc1` (stereo unspecified), for which the Potency entry in assay [1], in assay [2] and in assay [4] was “inactive” throughout. Also, the activation in assay [3] was -1.43% [at 17.1 µM, percent relative to cAMP agonist control]; in assay [6], 20.6% [at 30.8 µM]. Further, the activity change, negative = inhibition in assay [5] is -26.3% [at 30.8 µM].

Turning to `CCCN(CC(=O)Nc1ccccc1C)C(=O)C1CCN(S(=O)(=O)c2ccccc2C(F)(F)F)CC1`, the Potency entry in assay [1], in assay [2], in assay [3], in assay [4], in assay [5] and in assay [6] was “inactive” each time.

Consider `Cc1onc(-c2ccccc2)c1C(=O)c1c[nH]c(C(=O)NCCCN2CCOCC2)c1`, for which the Potency result in assay [1], in assay [2] and in assay [4] was “inactive” each time. Also, the activation in assay [3] was -2.44% [at 17.1 µM, percent relative to cAMP agonist control]; in assay [6], -11.1% [at 30.8 µM]. In addition, in assay [5], the activity change, negative = inhibition was -20.3% [at 30.8 µM].

On to `COC(=O)CC1(C(=O)OC)Oc2ccc(Br)cc2C(=O)N1c1cc(Cl)cc(Cl)c1` (stereo unspecified), for which the Potency result in assay [1] and in assay [2] was “inactive” throughout. For the same molecule, in assay [3], the activation is 5.41% [at 17.1 µM, percent relative to cAMP agonist control]. In addition, the Potency was 2.13 µM (active) in assay [4] and 0.0282 µM (active) in assay [6]. Moreover, the activity change, negative = inhibition in assay [5] was -4.58% [at 30.8 µM].

As for `CCN(CC)S(=O)(=O)c1cc(NC(=O)Cn2ncc(Cl)c(Cl)c2=O)ccc1C`, in assay [1], the Potency is 39.8 µM (active). Further, the Potency result in assay [2] and in assay [4] was “inactive” each time. Besides, the activation is -11.9% [at 17.1 µM, percent relative to cAMP agonist control] in assay [3] and 5.37% [at 30.8 µM] in assay [6]. For the same molecule, the activity change, negative = inhibition in assay [5] is -2.1% [at 30.8 µM].

`Oc1ccc(NCc2cccs2)cc1`: the Potency entry in assay [1], in assay [2] and in assay [4] was “inactive” in each case. Besides, the activation is 14.6% [at 17.1 µM, percent relative to cAMP agonist control] in assay [3] and 21.5% [at 30.8 µM] in assay [6]. For the same molecule, in assay [5], the activity change, negative = inhibition is 0.945% [at 30.8 µM].

Take `C(=N\N1CCN(C(c2ccccc2)c2ccccc2)CC1)/c1ccc2c(c1)OCO2`: the Potency result in assay [1], in assay [2], in assay [3], in assay [5] and in assay [6] was “inactive” in each case. Besides, the Potency in assay [4] was 84.9 µM (active).

Take `C/C(=N\NC(=O)C1CC1)c1cccs1`: the Potency entry in assay [1], in assay [2], in assay [3], in assay [4], in assay [5] and in assay [6] was “inactive” throughout.

In the case of `S=C(Nc1cccc2ccccc12)NC1CCCCC1`, the Potency result in assay [1], in assay [2] and in assay [4] was “inactive” each time. Besides, the activation is 0.103% [at 17.1 µM, percent relative to cAMP agonist control] in assay [3] and 5.1% [at 30.8 µM] in assay [6]. The activity change, negative = inhibition in assay [5] was 5.07% [at 30.8 µM].

For `Cc1cc(=O)n2c(sc3ccccc32)c1C#N`, the Potency entry in assay [1], in assay [2] and in assay [4] was “inactive” in each case. Moreover, the activation is -1.37% [at 17.1 µM, percent relative to cAMP agonist control] in assay [3] and 22.2% [at 30.8 µM] in assay [6]. For the same molecule, the activity change, negative = inhibition in assay [5] was 11.2% [at 30.8 µM].
